The sequences below were run against WRAP73 (assay: pooled miR-30 sensor sort-seq; sequence = guide strand). Details: shRNA.
Also: reference of the scale not given here.

| Sequence | sensor-assay potency score (higher = more potent) |
| --- | --- |
| TTGCTCTGTCGGTAACAGGTTT | -1.05 |
| TACGTGGACAACAACCGGCCAT | -0.35 |
| TTTCGGGTTTGCTCTGTCGGTA | -0.96 |
| TTGTGCACAAGGACCAGACGGT | 0.172 |
| TTCGGGTTTGCTCTGTCGGTAA | -0.662 |
| TTATACACCACTATCTTGGGAT | 0.881 |
| TATTTACTCTCTGAGCTCGGGA | -0.387 |
| TAACAGGTTTCAGTGTCTGTAA | -0.596 |
| TAATCTTTGCAGTCGCGCCGTT | -0.556 |
| TACATATTTACAAAAATGCTTT | -1.06 |
| TTGCTGAGGAGGGCCATCGAGT | -1.36 |
| TTGGGAATGTTGTCGTTCCTTG | -0.237 |

Each sequence was assayed against WRB in the same assay as above. Details: shRNA.

| Sequence | sensor-assay potency score (higher = more potent) |
| --- | --- |
| TCGTCCATCATGTTGACTGTGG | -0.317 |
| TTGGCTAATTGAGCTGTCCGAG | -0.552 |
| TCACATTTCGTACAGATCGAGG | -1.13 |
| TTGCATCCAAACACGAAGCTGA | 0.58 |
| TTAAATACAAAACACAAGTTGA | -0.499 |
| TTACAGACTAAAATCCAACAGG | -0.429 |
| TACTATACAACTCTTGCTCAAC | -0.82 |
| TAGTGTTGTTCTTTTAACCATA | -0.891 |
| TTGAGCTTATCCGTCATCTTGT | 0.602 |
| TAATACTATACAACTCTTGCTC | 0.423 |
| TTATCTTGGCTAATTGAGCTGT | -0.0399 |
| ATATCTGGCAAACTCGTCCATC | -0.952 |

— the OligoGym collection
